These results are taken from PubChem BioAssay (Tox21).

The source made the active and inactive calls. Entries that show only a call come without a potency. The call rests on the fitted dose curve. Residues, ends and D or L forms follow the SMILES beside them.

For the assay, the target named is Acetylcholinesterase (Homo sapiens) (UniProt P22303). Nature of the assay: Acetylcholinesterase (AChE) small molecule antagonists: enzyme-based qHTS assay with human liver microsomes (AID 1347399). Further: nearly all actives have a fitted effect of over 60% in size. As to conditions: Potency: qHTS inhibition; outcome: qHTS inhibition; series mostly up to 115 µM. Put shortly: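 Recombinant human AChE (50 mU/mL in the enzyme mix) and human liver microsomes (0.25 mg/mL final) were preincubated with compound and NADPH (0.25 mg/mL final) for 30 min at 37 C. Acetylthiocholine/DTNB was then added; thiocholine was read colorimetrically after 10 min at room temperature.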
Chain of Acetylcholinesterase (Homo sapiens) (P22303 whole entry, looked up): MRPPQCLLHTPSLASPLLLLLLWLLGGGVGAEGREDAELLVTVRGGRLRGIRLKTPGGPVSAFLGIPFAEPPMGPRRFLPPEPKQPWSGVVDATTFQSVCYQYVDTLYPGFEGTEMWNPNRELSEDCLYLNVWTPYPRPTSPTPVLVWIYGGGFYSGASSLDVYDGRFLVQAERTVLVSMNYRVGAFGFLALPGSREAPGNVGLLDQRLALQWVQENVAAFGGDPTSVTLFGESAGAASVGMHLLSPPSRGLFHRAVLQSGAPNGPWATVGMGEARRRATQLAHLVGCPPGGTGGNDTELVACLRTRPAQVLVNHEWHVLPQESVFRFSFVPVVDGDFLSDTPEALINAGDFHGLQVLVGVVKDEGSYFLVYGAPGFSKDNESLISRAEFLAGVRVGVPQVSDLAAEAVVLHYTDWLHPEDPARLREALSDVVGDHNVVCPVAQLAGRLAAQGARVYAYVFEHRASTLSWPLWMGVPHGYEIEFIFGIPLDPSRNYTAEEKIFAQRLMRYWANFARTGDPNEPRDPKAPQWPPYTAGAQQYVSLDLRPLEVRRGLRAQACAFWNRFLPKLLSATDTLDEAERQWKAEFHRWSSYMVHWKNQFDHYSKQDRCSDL
For `O=C[C@H](O)[C@H](O)[C@H](O)CO`, the Potency result was “inactive”.

As to `CCCCCCCCCC(=O)OC`, the Potency result was “inactive”.

For the molecule `O=C(O)c1ccc(-n2nc(-c3ccccc3O)nc2-c2ccccc2O)cc1`, the Potency result was “inactive”.

Turning to `Nc1cc(Cl)c(-c2cc(Cl)c(N)cc2Cl)cc1Cl`, the Potency result is “inactive”.

As for `CCC(=O)Nc1cccc(N)c1`, the Potency entry is “inactive”.

On to `O=[N+]([O-])c1cc[n+]([O-])cc1`, for which the Potency entry is “inactive”.

As for `CNS(=O)(=O)Cc1ccc2[nH]cc(CCN(C)C)c2c1`, the Potency result is “inactive”.

As for `CC(C)CC=O`, the Potency result was “inactive”.

As to `CCNc1nc(N)nc(Cl)n1`, the Potency entry was “inactive”.

Turning to `CC(=O)[C@H]1CC[C@H]2[C@@H]3CCC4=CC(=O)CC[C@]4(C)[C@H]3CC[C@]12C`, the Potency entry was “inactive”.

As for `COCC(C)O` (stereo not given), the Potency result is “inactive”.

Consider `CO[C@H]1C=CO[C@@]2(C)Oc3c(C)c(O)c4c(O)c(c(/C=N/N5CCN(C)CC5)c(O)c4c3C2=O)NC(=O)/C(C)=C\C=C[C@H](C)[C@H](O)[C@@H](C)[C@@H](O)[C@@H](C)[C@H](OC(C)=O)[C@@H]1C`, for which the Potency entry is “inactive”.

For the molecule `CCN[C@H]1CN(CCCOC)S(=O)(=O)c2sc(S(N)(=O)=O)cc21`, the Potency result was “inactive”.

As for `COc1cc(C=O)ccc1O`, the Potency result is “inactive”.

Regarding `c1ccc(Nc2cccc3ccccc23)cc1`, the Potency result was “inactive”.

In the case of `CCCCCCCCS(=O)C(C)Cc1ccc2c(c1)OCO2` (stereo not given), the Potency entry is “inactive”.

In the case of `CC1CCC(C(C)CS)CC1S` (stereo not given), the Potency result is “inactive”.

Consider `CCC(=O)CC(C)CC` (stereo not given), for which the activity change, negative = inhibition is 0% [at 0.435 µM] (inactive).

On to `COC(=O)OC`, for which the Potency entry was “inactive”.

Turning to `CC(C)(C)NC(N)=O`, the Potency entry is “inactive”.

On to `CC(C)(C)C1CCC(O)CC1` (stereo not given), for which the Potency result is “inactive”.

Regarding `CC(=O)OC/C=C(C)/C=C/C=C(C)/C=C/C1=C(C)CCCC1(C)C`, the Potency result was “inactive”.

For the molecule `Cc1ccc(Cl)c(N)c1Cl`, the Potency result is “inactive”.

With `Cc1cc(Cc2ccc(N)c(C)c2)ccc1N`, the Potency result was “inactive”.

Take `CO[C@@]1(NC(=O)C(C(=O)O)c2ccc(O)cc2)C(=O)N2C(C(=O)O)=C(CSc3nnnn3C)CO[C@@H]21` (stereo not given in full): the Potency entry was “inactive”.

As to `Oc1ccc(Oc2ccccc2)cc1`, the Potency result was “inactive”.

`CCCCCCCCCCCCc1ccc(O)cc1`: the Potency result was “inactive”.

As to `CC(=O)Nc1ccc(OCC(O)CNC(C)C)cc1` (stereo not given), the Potency entry is “inactive”.

For the molecule `Cc1nc2c([nH]1)c(=O)n(C)c(=O)n2Cc1ccco1`, the Potency entry was “inactive”.

On to `Cc1cc(CC(=O)O)n(C)c1C(=O)c1ccc(Cl)cc1`, for which the Potency entry was “inactive”.

With `Nc1ccc(-c2ccc(F)cc2)cc1`, the Potency entry is “inactive”.

Turning to `NC(=O)NC1NC(=O)NC1=O` (stereo not given), the Potency entry was “inactive”.

On to `O=C(O)c1ccc(OCCCOc2ccc(C(=O)O)cc2)cc1`, for which the Potency entry is “inactive”.

For `CSc1cnccn1`, the Potency entry was “inactive”.

In the case of `CN(C)CCCCl`, the Potency entry is “inactive”.

With `O=C1c2ccccc2C(=O)c2c(O)ccc(O)c21`, the Potency entry is “inactive”.

As for `N[C@@H](Cc1cc(I)c(Oc2cc(I)c(O)c(I)c2)c(I)c1)C(=O)O`, the Potency entry was “inactive”.

Turning to `Clc1cc(Cl)nc(Cl)n1`, the Potency result is “inactive”.

Regarding `CCCCCCCCCCCCc1ccccc1O`, the Potency result is “inactive”.

`COC(=O)[C@H](Cc1ccccc1)NC(=O)[C@@H](N)CC(=O)O` (H-Asp-Phe-OMe): the Potency entry is “inactive”.
